About 79,000 compounds went through this panel and 15% of them were active in at least one assay; those are over-represented in the sample as a whole. Calls of active or inactive are those of the source. Cut-off read from the data, not from the text of the source: active = growth inhibition above about 70%; inactive = the rest.
Columns and labels:
[1] = NCI Yeast Anticancer Drug Screen. Data for the rad52 strain (AID 147);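 note: 0% = growth of vehicle-treated control cultures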; details: S. cerevisiae rad52 mutant growth inhibition, active compounds read high
Procedure, shortened: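 Compounds are applied to a genetically defined yeast strain lacking normal DNA damage repair, and inhibition of growth is expressed relative to cultures given vehicle only.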

[2] = NCI Yeast Anticancer Drug Screen. Data for the wt1 strain (AID 149);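 note: 0% = growth of vehicle-treated wt1 cultures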; details: S. cerevisiae wt1 strain (SPY 50644) growth inhibition, active compounds read high
Procedure, shortened: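 wt1 strain grown with compound or vehicle; inhibition taken from the growth difference.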

[3] = NCI Yeast Anticancer Drug Screen. Data for the rad50EPP+ strain (AID 151);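 note: 0% = growth of vehicle-treated control cultures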; details: S. cerevisiae rad50 mutant strain, active compounds read high
Procedure, shortened: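 Compounds were applied to the rad50EPP+ yeast strain, which bears a defined DNA repair alteration, and growth inhibition was determined relative to vehicle-treated cultures.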

[4] = NCI Yeast Anticancer Drug Screen. Data for the mgt1 strain (AID 153); details: S. cerevisiae mgt1 mutant growth inhibition, active compounds read high
Procedure, shortened: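 Strain: mgt1 yeast, one of a set carrying defined DNA damage repair or cell cycle control alterations. Compound-treated growth compared with vehicle.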

[5] = NCI Yeast Anticancer Drug Screen. Data for the rad50 strain (AID 155);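 note: 0% = growth of vehicle-only cultures of the same strain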; details: S. cerevisiae rad50 strain growth inhibition, active compounds read high
Procedure, shortened: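 DNA repair mutant yeast, compound exposure, growth read-out; inhibition is taken relative to vehicle.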

[6] = NCI Yeast Anticancer Drug Screen. Data for the mec2-1 strain (AID 157); details: S. cerevisiae mec2-1 strain, active compounds read high
Procedure, shortened: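 Strain: mec2-1 (DNA repair/cell cycle alteration). Compound exposure, then growth measured; inhibition expressed relative to vehicle.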

[7] = NCI Yeast Anticancer Drug Screen. Data for the sgs1 mgt1 strain (AID 161);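 note: 0% = growth of cultures given vehicle only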; details: S. cerevisiae sgs1 mgt1 strain, active compounds read high
Procedure, shortened: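 Inhibition of yeast growth, normalised to vehicle-treated controls, is reported for a strain bearing genetic alterations in DNA damage repair.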

[8] = NCI Yeast Anticancer Drug Screen. Data for the CLN2oe strain (AID 163);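 note: 0% = growth of vehicle-only control cultures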; details: S. cerevisiae CLN2oe strain, active compounds read high
Procedure, shortened: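 Growth of a genetically modified yeast strain is measured after compound exposure and compared with cultures given vehicle alone.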

[9] = NCI Yeast Anticancer Drug Screen. Data for the cln2 rad14 strain (AID 165);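 note: 0% = growth equal to vehicle treated cultures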; details: S. cerevisiae cln2 rad14 strain, active compounds read high
Procedure, shortened: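 Compounds are applied to the cln2 rad14 yeast strain, and growth is then compared with that of vehicle-treated cultures to give inhibition.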

[10] = NCI Yeast Anticancer Drug Screen. Data for the bub3 strain (AID 167); details: S. cerevisiae bub3 mutant strain, active compounds read high
Procedure, shortened: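 In this screen, a yeast mutant lacking normal mitotic checkpoint function is challenged with compound. Relative growth versus vehicle gives the inhibition value.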

[11] = NCI Yeast Anticancer Drug Screen. Data for the wt2 strain (AID 169);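 note: 0% = growth of vehicle-treated yeast cultures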; details: S. cerevisiae wt2 strain growth inhibition, active compounds read high
Procedure, shortened: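 This strain belongs to a panel of yeast strains with defined genetic alterations in DNA damage repair or cell cycle control. Compounds are applied, and growth inhibition is measured against vehicle-treated cultures.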

[12] = NCI Yeast Anticancer Drug Screen. Data for the mlh1 strain (AID 171);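 note: 0% = growth of vehicle-treated control cultures of the same strain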; details: S. cerevisiae mlh1 strain growth inhibition, active compounds read high
Procedure, shortened: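 Growth of the mutant yeast strain after compound exposure, expressed as inhibition relative to vehicle-only controls.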

[13] = NCI Yeast Anticancer Drug Screen. Data for the sgs1 strain (AID 173);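 note: 0% = growth of vehicle-only control cultures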; details: S. cerevisiae sgs1 mutant, active compounds read high
Procedure, shortened: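 Growth of a yeast strain bearing a defined genetic alteration is measured after compound treatment. Inhibition is expressed relative to vehicle-only controls.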

[14] = NCI Yeast Anticancer Drug Screen. Data for the mlh1 rad18 strain (AID 175); details: S. cerevisiae mlh1 rad18 strain growth inhibition, active compounds read high
Procedure, shortened: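 Read-out is yeast growth inhibition, calculated against vehicle-only controls. The compound was applied to a strain engineered with DNA damage repair alterations.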

[15] = NCI Yeast Anticancer Drug Screen. Data for the rad18 strain (AID 177); details: S. cerevisiae rad18 mutant growth inhibition, active compounds read high
Procedure, shortened: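 Growth of the mutant yeast strain after compound exposure, normalised to vehicle-only cultures.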

[16] = at 5.0 µM (retest, dose inferred, filed as 0.5)
[17] = at 50.0 µM (retest, dose inferred, filed as 5.0)

Measured: growth inhibition

COc1cc2ccc(/C=C\[N+](=O)[O-])cc2cc1OC
inactive: [1]; at 1.2 µM 1% | [1]; at 3.7 µM 13% | [2]; at 1.2 µM -24% | [2]; at 3.7 µM -25% | [2]; at 11.0 µM -37% | [3]; at 1.2 µM 18% | [3]; at 3.7 µM 39% | [4]; at 1.2 µM -18% | [4]; at 3.7 µM -23% | [4]; at 11.0 µM 24% | [5]; at 1.2 µM -5% | [5]; at 3.7 µM 26% | [5]; [16] 44% | [5]; at 11.0 µM 51% | [6]; at 1.2 µM 10% | [6]; at 3.7 µM -34% | [6]; [16] 29% | [6]; at 11.0 µM 38% | [7]; [16] 11% | [8]; at 1.2 µM 12% | [8]; at 3.7 µM 0% | [8]; at 11.0 µM -4% | [9]; [16] -14% | [9]; [17] -25% | [10]; at 1.2 µM -30% | [10]; at 3.7 µM -21% | [10]; [16] 17% | [10]; at 11.0 µM -22% | [10]; [17] 53% | [11]; at 1.2 µM -14% | [11]; at 3.7 µM 4% | [11]; at 11.0 µM 22% | [12]; at 1.2 µM -36% | [12]; at 3.7 µM -36% | [12]; at 11.0 µM 19% | [13]; at 1.2 µM -4% | [13]; at 3.7 µM 16% | [13]; at 11.0 µM 47% | [14]; [16] 45% | [15]; at 1.2 µM -17% | [15]; at 3.7 µM -33% | [15]; at 11.0 µM 18%
active: [1]; at 11.0 µM 70% | [1]; at 33.0 µM 97% | [1]; at 100.0 µM 94% | [2]; at 33.0 µM 98% | [2]; at 100.0 µM 96% | [3]; at 11.0 µM 83% | [3]; at 33.0 µM 98% | [3]; at 100.0 µM 96% | [4]; at 33.0 µM 97% | [4]; at 100.0 µM 95% | [5]; at 33.0 µM 96% | [5]; [17] 99% | [5]; at 50.0 µM 91% | [5]; at 100.0 µM 94% | [6]; at 33.0 µM 97% | [6]; [17] 99% | [6]; at 50.0 µM 90.5% | [6]; at 100.0 µM 95% | [7]; [17] 85% | [7]; at 50.0 µM 90.7% | [8]; at 33.0 µM 91% | [8]; at 100.0 µM 95% | [9]; at 50.0 µM 86.1% | [10]; at 33.0 µM 85% | [10]; at 50.0 µM 91.9% | [10]; at 100.0 µM 95% | [11]; at 33.0 µM 98% | [11]; at 100.0 µM 97% | [12]; at 33.0 µM 98% | [12]; at 100.0 µM 97% | [13]; at 33.0 µM 98% | [13]; at 100.0 µM 97% | [14]; [17] 98% | [14]; at 50.0 µM 92.3% | [15]; at 33.0 µM 97% | [15]; at 100.0 µM 93%

CC(C)(CN1CCCCC1)C(=O)CC(SCCS(=O)(=O)O)c1ccc(Br)cc1 (stereo not drawn)
inactive: [1]; at 1.2 µM 1% | [1]; at 3.7 µM 6% | [1]; at 11.0 µM 9% | [1]; at 33.0 µM 22% | [1]; at 100.0 µM 54% | [2]; at 1.2 µM 3% | [2]; at 3.7 µM 6% | [2]; at 11.0 µM 9% | [2]; at 33.0 µM 11% | [2]; at 100.0 µM 24% | [3]; at 1.2 µM -2% | [3]; at 3.7 µM -4% | [3]; at 11.0 µM -4% | [3]; at 33.0 µM 0% | [3]; at 100.0 µM 14% | [4]; at 1.2 µM -1% | [4]; at 3.7 µM 0% | [4]; at 11.0 µM 8% | [4]; at 33.0 µM 21% | [4]; at 100.0 µM 59% | [5]; at 1.2 µM -2% | [5]; at 3.7 µM -5% | [5]; [16] 13% | [5]; at 11.0 µM -1% | [5]; at 33.0 µM 24% | [5]; [17] 32% | [5]; at 100.0 µM 50% | [6]; at 1.2 µM 1% | [6]; at 3.7 µM 6%
active: [5]; at 50.0 µM 73.8%

From PubChem BioAssay (NCI)
